# GLP1R cytotox = cytotoxicity counter-screen for GLP-1 receptor inverse agonists; HEK293 cAMP-luciferase reporter cells, luminescence, 24 h; Potency, µM (highest dose often 38.3 µM), without a hit: at the top dose activity change, negative = inhibition, most hits filed as inhibitors; hit rate 0.13% among 410,000;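 further: loss of luciferase light is scored as toxicity; potency means the concentration at half of the fitted maximal effect; on the % scale 0 is the no-effect control and ±100 the full control effect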
#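 MLSMR compounds, 24 hr on cells at 37 deg C/5% CO2; luminescence after luciferase reagent (12 min RT). Inhibition counted as the undesired cytotoxic outcome.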
# DRD3 antagonist = D3 dopamine receptor (human) antagonism; D3R cells, DiscoveRx beta-arrestin luminescence, antagonist mode; hits give low values; max response, negative = inhibition, %; hit rate 2.5% among 360,000; AID 652054; P35462; in the data active means max response below about -50%; inconclusive means no clear call, values can overlap the other calls; further: on the % scale 0 is the no-effect control and ±100 the full control effect
#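 Cells plated overnight at 1500 cells/well, then exposed to library compounds with dopamine controls for 90 minutes at 37 degrees C. DiscoveRx reagent added for 30–60 minutes at room temperature; luminescence read, quantitative HTS format.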
# D3 ag = D3 dopamine receptor (human) agonism | P35462 | D3R DiscoveRx beta-arrestin cells, luminescence, 90 min | max activation, % | hit rate 0.58% among 410,000 | AID 652048; in the data active means max activation above about 30%; further: 0% is about no effect
#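 Cells at 1500/well, incubated overnight, then treated with pinned compounds (dopamine as control) for 90 min at 37 degrees C. DiscoveRx reagent added for 30 - 60 minutes at room temperature; luminescence read.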
# GLP1R ag = activates the human GLP-1 receptor; P43220; hit rate 0.007% among 380,000; AID 624172; HEK293 GLP-1R CRE-luciferase, luminescence, 4-6 h; cells express a hypersensitive GLP-1R form; Potency, µM (doses to about 45.6 µM), inactives show at the top dose activation, actives largely listed as activators; further: potency means the concentration at half of the fitted maximal effect; % of control where 0% means no effect
# ClpP mod = qHTS Assay for Activators of ClpP; ATP-dependent Clp protease proteolytic subunit (Bacillus subtilis (strain 168)), P80244; purified B. subtilis ClpP, FRET peptide cleavage, 20 min; Potency, µM (top dose mostly 57.5 µM), inactives show top-dose activity change, negative = active; hit rate 1.9% among 340,000; active means well fitted falling curve with a large enough effect; inconclusive means small, poorly fitted or top-dose-only effect; inactive means no such curve, though single readings can be large or run the other way; further: potency means the concentration at half of the fitted maximal effect; the source files actives as falling curves though it sought activators and does not explain the sign; nearly all actives have a fitted effect of over 65% in size
# Target sequence (P80244 whole entry, looked up): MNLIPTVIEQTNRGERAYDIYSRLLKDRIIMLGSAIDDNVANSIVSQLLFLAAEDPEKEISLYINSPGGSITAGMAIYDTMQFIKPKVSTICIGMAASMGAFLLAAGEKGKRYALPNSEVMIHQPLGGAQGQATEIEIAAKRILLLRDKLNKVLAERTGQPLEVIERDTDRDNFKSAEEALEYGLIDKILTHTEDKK
#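 Purified B. subtilis ClpP, 10 microg/mL final in Tris/HCl pH8 with KCl, BSA, glycerol and Tween-20, cleaved an Abz/nitrotyrosine-quenched decapeptide. Fluorescence (ex 320, em 430) was read at 0 and 20 min at room temperature. Delta was normalized to 5.8 microM ADEP and DMSO/no-enzyme controls.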
# GLP1R inv ag = GLP-1 receptor (human) inverse agonism | P43220 | HEK293 GLP-1R CRE-luciferase, luminescence, 24 h; GLP-1R form is constitutively active | Potency, µM (doses to about 38.3 µM), inactives show top-dose activity change, negative = inhibition, hits mostly inhibitors | hit rate 1.6% among 410,000 | AID 624417; further: potency means the concentration at half of the fitted maximal effect; on the % scale 0 is the no-effect control and ±100 the full control effect; nearly all actives have a fitted effect of over 55% in size
#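 Cells are plated, allowed 12 hours at 37 deg C, then treated with compounds for 24 hr before luciferase detection reagent is added and luminescence is read after 12 min at room temperature. The HEK293 line carries constitutively active GLP-1R with a cAMP-responsive reporter.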
# * hit, by the source's call; ? = inconclusive; nt = no result given. Rows were chosen to be rich in hits. Some 5.7% of all compounds tested hit in one or more screens of this group. Unless noted, the call rests on the fitted dose curve; in most records, active means well fitted curve in the direction sought with a large enough effect; inconclusive means small, poorly fitted or top-dose-only effect, or another doubt; inactive means no such curve, though single readings can be large; an effect the other way counts as inactive or inconclusive.
SMILES,GLP1R cytotox,DRD3 antagonist,D3 ag,GLP1R ag,ClpP mod,GLP1R inv ag
CCCSc1nc(C)cc(C)c1S(=O)(=O)c1ccccc1C,85%,4,4,11%,-5%,8.9µM*
CC(=O)c1ccc(NC(=O)c2sc(-n3nc(C)c(Cc4ccccc4)c3C)nc2C)cc1,-4%,nt,2,nt,?,8%
O=C(CON=C1c2ccccc2-c2ccccc21)NC12CC3CC(CC(C3)C1)C2,-21%,10,-1,3%,-5%,1µM*
c1cncc(CNc2ncnc3sc4c(c23)CCC4)c1,2%,-1,14,9%,nt,-8%
Cn1cnc(S(=O)(=O)N2CCCC(C(=O)Nc3cccc(C#N)c3)C2)c1 (centres undefined),-8%,nt,-4,nt,1%,1%
COc1ccc(CCNC(=O)C(=O)NCC(c2ccco2)S(=O)(=O)c2cccs2)cc1 (centres undefined),-7%,nt,-3,nt,2%,9%
CCOC(=O)C1CCN(Cc2ccc(O)c3ncccc23)CC1,-34%,-93*,-19,-7%,1%,?
CC1CCN(CC(=O)Nc2nc(-c3ccccc3)cs2)CC1,-10%,10,-17,-8%,nt,5.6µM*
COc1ccc(CNC(=O)CN(c2cc(C(F)(F)F)ccc2Cl)S(C)(=O)=O)cc1,-7%,nt,-9,0%,-2%,-11%
CC(C)(C)c1cc(CN2CCN(CCO)CC2)cc(C(C)(C)C)c1O,7%,-82*,-33,-14%,0%,-27%
COc1ccc(C(CCN2CCCC(C)C2)c2c(OC)cc(OC)c3c(-c4ccccc4)cc(=O)oc23)cc1 (centres undefined),?,-53*,-56,9%,-1%,?
COc1ccccc1OCCCCN1CCN(c2ccccc2OC)CC1,-12%,-81*,3,3%,1%,?
C[C@@H]1CN([C@H](C)CO)C(=O)c2cc(C#CC(C)(C)O)cnc2O[C@@H]1CN(C)C(=O)C1CC1,-7%,-5,4,-4%,-25%,11%
C=CCOc1ccc(CNc2nccs2)cc1OCC,0%,-54*,8,?,1%,?
CC(C(=O)Nc1ccc2c(c1)OCO2)N(c1ccc(Cl)cc1)S(C)(=O)=O (centres undefined),-10%,-7,2,-6%,2%,10µM*
COc1nc(-c2ccc(C)cc2)ccc1-c1noc(-c2ccco2)n1,6%,26,4,0%,28µM*,1%
CCC(=O)Nc1ccc2nc(SCCOc3ccc(C)cc3)sc2c1,4%,nt,-7,nt,-10%,4%
Clc1ccccc1/C=N/N1CCN(Cc2ccccc2)CC1,10%,-23,-17,-1%,-2%,-9%
CC(C)CC(=O)Nc1nnc(S(=O)(=O)N(CC(C)C)c2ccccc2)s1,9%,nt,-15,nt,-5%,1%
C[C@H](O)[C@@H]1CN2CCc3c([nH]c4ccccc34)[C@@H]2C[C@@H]1N(C)C(=O)Nc1cc(Cl)cc(Cl)c1,1%,-50*,-15,-3%,-19%,?
COc1ccc(Cn2ccc3nc(C)c(C(=O)N4CCN(c5cccc(OC)c5)CC4)cc3c2=O)cc1,5%,nt,10,nt,-3%,-16%
COC(=O)C[C@H]1C=C[C@@H](NC(=O)Nc2c(C)noc2C)[C@@H](CO)O1,2%,0,-1,nt,0%,25%
c1ccc(C2CNCCc3ccccc32)cc1 (centres undefined),5%,-15,-5,12%,1%,?
CC(C)c1ccc(NC(=O)C(Cc2ccccc2)NS(=O)(=O)c2ccc3c(c2)CCC(=O)N3)cc1 (centres undefined),-9%,nt,-8,-3%,-2%,-17%
O=C(CSc1ccc(C(F)(F)F)cn1)Nc1ccccc1,9%,12,-7,12%,-2%,1%
O=C(/C=C/c1ccccc1Cl)c1ccccc(=O)c1O,?,-77*,-19,-1%,-3%,?
CC(=O)N1CCc2nc3sc(C(=O)c4ccc(F)cc4)c(N)c3c(C(F)(F)F)c2C1,3%,nt,1,nt,-2%,-10%
Cc1cccc(-c2noc(-c3cc4ccccc4oc3=O)n2)c1,9%,-13,-6,0%,8.9µM*,19%

# High-throughput results as filed in PubChem.
